About 210 (0.066%) of roughly 320,000 compounds were called active.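 Rule for the calls: active = GFP response relative to DMSO above a set limit, near the screen mean plus 3 SD (cut at about 150% in these data); inconclusive = Fewer than 70 cells measured for a yeast strain; inactive = the rest.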 Only a selection was taken, and actives are over-represented in it overall.

Our source for the GFP response vs DMSO values is PubChem BioAssay AID2029 (NMMLSC, 2009).

This assay can be described thus: modulators of CIT2-GFP expression in yeast, primary screen, S. cerevisiae, GFP fusion, multiplex flow cytometry, MLPCN library (AID 2029).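 Note: ratio of well median GFP fluorescence to mean of DMSO wells on the plate.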 The following applies: S. cerevisiae CIT2-GFP strain, 3 h, at 10 µM, stronger effect = higher value, 100 means same as DMSO wells.
`CCCN(C(=O)CSc1nnc(N)s1)c1c(N)n(Cc2ccccc2)c(=O)[nH]c1=O`: the GFP response vs DMSO is 102% (inactive). Turning to `Cc1ccc(-c2nc(CS(=O)(=O)CC(=O)NCc3ccc4c(c3)OCO4)c(C)o2)cc1`, the GFP response vs DMSO was 94.3% (inactive). As for `Cc1cccc(N(C)C(=O)c2cc(S(=O)(=O)N3CCCCC3)c[nH]2)c1`, the GFP response vs DMSO was 105% (inactive). Take `COc1ccccc1CCCNC(=O)C1CCC(=O)N(CCN2CCOCC2)C1` (stereo not given): the GFP response vs DMSO is 94.1% (inactive). `O=c1/c(=C/c2ccc(CNS(=O)(=O)c3ccccc3)o2)sc2n1CCN=2`: the GFP response vs DMSO was 107% (inactive). To `CCOC(=O)CSc1nc(N2CCOCC2)c2c(c1C#N)CC(C(C)C)OC2` (stereo not given) belongs 104% (inactive); to `CCC(C)(C)C1CCC(=NNC(=O)c2ccc(Br)o2)CC1` (stereo not given), 97.7% (inactive). For the compound `Cc1cccc[n+]1CC(=O)c1ccccc1`, the GFP response vs DMSO was 113% (inactive).

With `COCCNC(=O)CN(Cc1ccco1)C(=O)CCC(=O)Nc1nccs1`, the GFP response vs DMSO is 105% (inactive). For `COc1ccc(-c2nc(CS(=O)(=O)CC(=O)NCc3cccc(Br)c3)c(C)o2)cc1`, the GFP response vs DMSO was 150% (active). With `CCCCC(=O)N(c1ccc(OC)cc1)C1C=CS(=O)(=O)C1` (stereo not given) the figure was 108% (inactive); with `CCOc1cccc(-c2nnc(SCC(=O)NC3CC3)n2C)c1`, 98.9% (inactive); with `O=C(c1ccco1)N1CCN(C(=O)C2CC(c3ccc(Cl)c(Cl)c3)=NO2)CC1` (stereo not given), 89% (inactive). Regarding `O=C(COC(=O)Cn1cnc2ccccc2c1=O)NCC12CC3CC(CC(C3)C1)C2`, the GFP response vs DMSO is 101% (inactive). `COc1cc(/C=C/C(=O)O)cc(S(=O)(=O)Nc2ccccc2SC)c1OC`: the GFP response vs DMSO was 110% (inactive). Turning to `CCSC1=NCCN1S(=O)(=O)c1ccc(F)cc1`, the GFP response vs DMSO was 151% (active).

Take `CN(C)S(=O)(=O)c1cccc(NC(=O)COc2ccc3ccccc3c2)c1`: the GFP response vs DMSO was 90.9% (inactive). In the case of `O=C(NC1CCN(C(=S)Nc2ccc(Cl)cc2)CC1)C1CCCCC1`, the GFP response vs DMSO is 97.3% (inactive). Regarding `COc1cccc(-c2nc(CS(=O)(=O)CC(=O)NCCc3ccc(OC)c(OC)c3)c(C)o2)c1`, the GFP response vs DMSO was 102% (inactive). Take `COc1cc(C(=O)N(C)Cc2cccc(OC)c2OC)ccc1OCC(=O)Nc1cccc(C(F)(F)F)c1`: the GFP response vs DMSO was 101% (inactive). Consider `CC[n+]1cc(C)ccc1/C=C/c1ccc(N(C)C)cc1`, for which the GFP response vs DMSO is 158% (active). Turning to `NC(=S)Nc1c(Cl)cccc1Cl`, the GFP response vs DMSO was 104% (inactive).

For `COc1ccc(C(=O)NC2CC2)cc1OC1CCN(Cc2ccc(SC)cc2)CC1`, the GFP response vs DMSO was 114% (inactive). On to `O=C(Nc1ccc(Cl)cc1)c1cc2nc(C3CC3)cc(C(F)(F)F)n2n1`, for which the GFP response vs DMSO was 115% (inactive). For `CCCCNC(=O)N(O)C1N(/N=C/c2ccc(N(C)C)cc2)C(=S)SC1(C)C` (stereo not given), the GFP response vs DMSO was 105% (inactive).
